# Data from the supplement of paper PMC10849652.
# The full data set covers some 7,900 targets. This sample favours those with a hit. About 0.6% of all pairs of compound and target were hits. Values without a mark were called inactive.
# Experiments:
# Assay in all cases: log2 fold change, soluble protein after heating vs DMSO (PISA); higher = thermal stabilisation; K562 cells, 10 uM, 30 min; active = over 0.2 and 3.5 SD of the protein, either way, in both replicates (recomputed)
# [1] = compound: CS(=O)(=O)c1ccc(-c2cnc(N)c(C(=O)Nc3ccccc3)n2)cc1
# Procedure, shortened: (§1)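 K562 cells at 2×10^6 cells/mL were exposed to 10 μM compound for 30 min, then aliquots were heated for 3 min across 48°C-58°C, pooled, and extracted in PBS containing 0.5% NP-40 at 4°C. The supernatant after 21,000xg for 90 min was taken as soluble protein and measured by TMTpro 16plex LC-MS/MS with channel sums equalised. Thermal stability is reported relative to control samples, with values from duplicates. Fold changes are given on a log2 scale.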
# crizotinib = compound: C[C@@H](Oc1cc(-c2cnn(C3CCNCC3)c2)cnc1N)c1c(Cl)ccc(F)c1Cl [crizotinib]
# Procedure, shortened: as §1
# [2] = compound: C[C@@H]1COCCN1C2=NC(=NC(=C2)C3(CC3)S(=O)(=O)C)C4=C5C=CNC5=CC=C4
# Procedure, shortened: as §1
# [3] = compound: C[C@H](C1=CC=C(C=C1)C(=O)NC2=C3C=CNC3=NC=C2)N
# Procedure, shortened: as §1
# duvelisib = compound: C[C@H](Nc1ncnc2nc[nH]c12)c1cc2cccc(Cl)c2c(=O)n1-c1ccccc1 [duvelisib]
# Procedure, shortened: as §1
# gandotinib = compound: Cc1cc(Nc2cc(CN3CCOCC3)c3nc(C)c(Cc4ccc(Cl)cc4F)n3n2)n[nH]1 [gandotinib]
# Procedure, shortened: as §1
# tozasertib = compound: Cc1cc(Nc2cc(N3CCN(C)CC3)nc(Sc3ccc(NC(=O)C4CC4)cc3)n2)n[nH]1 [tozasertib]
# Procedure, shortened: as §1
# [4] = compound: Cc1cc(SCc2sc(-c3ccc(C(F)(F)F)cc3)nc2C)ccc1OCC(=O)O
# Procedure, shortened: as §1
# doramapimod = compound: Cc1ccc(-n2nc(C(C)(C)C)cc2NC(=O)Nc2ccc(OCCN3CCOCC3)c3ccccc23)cc1 [doramapimod]
# Procedure, shortened: as §1
# ispinesib = compound: Cc1ccc(C(=O)N(CCCN)[C@@H](c2nc3cc(Cl)ccc3c(=O)n2Cc2ccccc2)C(C)C)cc1 [ispinesib]
# Procedure, shortened: as §1
# UniProt Q7L2J0, sequence (Q7L2J0 whole entry, looked up): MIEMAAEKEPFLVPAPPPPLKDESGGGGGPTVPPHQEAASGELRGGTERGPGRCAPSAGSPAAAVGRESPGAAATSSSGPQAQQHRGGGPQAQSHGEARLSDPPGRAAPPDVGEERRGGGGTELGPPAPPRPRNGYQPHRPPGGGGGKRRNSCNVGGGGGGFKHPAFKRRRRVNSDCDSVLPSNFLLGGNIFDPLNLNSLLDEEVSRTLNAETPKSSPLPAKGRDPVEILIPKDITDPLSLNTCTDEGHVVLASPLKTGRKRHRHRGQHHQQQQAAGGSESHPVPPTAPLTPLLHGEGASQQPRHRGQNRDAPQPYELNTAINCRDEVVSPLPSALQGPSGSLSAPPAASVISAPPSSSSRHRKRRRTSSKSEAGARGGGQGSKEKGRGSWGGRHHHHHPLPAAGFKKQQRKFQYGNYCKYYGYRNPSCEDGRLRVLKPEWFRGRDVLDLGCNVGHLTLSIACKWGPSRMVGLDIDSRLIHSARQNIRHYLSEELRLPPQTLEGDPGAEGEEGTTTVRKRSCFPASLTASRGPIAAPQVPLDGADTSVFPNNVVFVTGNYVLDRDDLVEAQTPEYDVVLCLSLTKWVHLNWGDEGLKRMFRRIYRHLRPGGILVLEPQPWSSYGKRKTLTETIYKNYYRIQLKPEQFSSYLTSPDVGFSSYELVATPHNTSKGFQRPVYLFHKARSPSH
# UniProt Q96GA3, sequence (Q96GA3 whole entry, looked up): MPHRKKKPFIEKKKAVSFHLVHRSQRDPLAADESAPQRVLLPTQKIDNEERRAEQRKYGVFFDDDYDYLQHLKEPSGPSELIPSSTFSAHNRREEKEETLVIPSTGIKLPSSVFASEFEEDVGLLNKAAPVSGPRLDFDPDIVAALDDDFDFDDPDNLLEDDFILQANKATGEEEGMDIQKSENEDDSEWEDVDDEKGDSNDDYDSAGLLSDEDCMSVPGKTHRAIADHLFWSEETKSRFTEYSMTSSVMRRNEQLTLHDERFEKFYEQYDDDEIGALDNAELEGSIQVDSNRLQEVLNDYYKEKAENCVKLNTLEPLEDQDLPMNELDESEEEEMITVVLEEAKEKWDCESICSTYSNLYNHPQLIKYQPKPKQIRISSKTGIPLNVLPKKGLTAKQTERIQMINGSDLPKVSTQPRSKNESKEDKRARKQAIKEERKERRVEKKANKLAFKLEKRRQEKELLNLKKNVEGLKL
# UniProt P49006, sequence (P49006 whole entry, looked up): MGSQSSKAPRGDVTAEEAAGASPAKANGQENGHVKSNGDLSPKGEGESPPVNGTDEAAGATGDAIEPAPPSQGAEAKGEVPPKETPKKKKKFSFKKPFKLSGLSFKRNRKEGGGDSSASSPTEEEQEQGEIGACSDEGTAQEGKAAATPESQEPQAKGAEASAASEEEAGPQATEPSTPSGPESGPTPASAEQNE
# UniProt P20700, sequence (P20700 whole entry, looked up): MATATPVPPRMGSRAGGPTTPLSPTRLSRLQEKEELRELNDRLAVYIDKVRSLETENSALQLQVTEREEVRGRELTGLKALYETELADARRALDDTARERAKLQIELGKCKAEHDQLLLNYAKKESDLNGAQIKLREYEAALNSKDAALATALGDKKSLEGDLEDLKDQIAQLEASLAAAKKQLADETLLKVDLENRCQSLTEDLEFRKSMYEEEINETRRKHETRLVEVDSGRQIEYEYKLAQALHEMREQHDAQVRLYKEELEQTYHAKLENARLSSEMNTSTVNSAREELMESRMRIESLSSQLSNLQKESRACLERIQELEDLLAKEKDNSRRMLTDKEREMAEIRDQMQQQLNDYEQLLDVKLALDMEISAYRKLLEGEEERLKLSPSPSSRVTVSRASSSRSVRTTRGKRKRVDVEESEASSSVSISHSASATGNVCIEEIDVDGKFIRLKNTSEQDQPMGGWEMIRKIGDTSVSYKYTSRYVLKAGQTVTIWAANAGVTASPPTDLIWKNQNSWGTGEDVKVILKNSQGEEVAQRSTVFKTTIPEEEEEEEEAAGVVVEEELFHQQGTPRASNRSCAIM
# UniProt P23276, sequence (P23276 whole entry, looked up): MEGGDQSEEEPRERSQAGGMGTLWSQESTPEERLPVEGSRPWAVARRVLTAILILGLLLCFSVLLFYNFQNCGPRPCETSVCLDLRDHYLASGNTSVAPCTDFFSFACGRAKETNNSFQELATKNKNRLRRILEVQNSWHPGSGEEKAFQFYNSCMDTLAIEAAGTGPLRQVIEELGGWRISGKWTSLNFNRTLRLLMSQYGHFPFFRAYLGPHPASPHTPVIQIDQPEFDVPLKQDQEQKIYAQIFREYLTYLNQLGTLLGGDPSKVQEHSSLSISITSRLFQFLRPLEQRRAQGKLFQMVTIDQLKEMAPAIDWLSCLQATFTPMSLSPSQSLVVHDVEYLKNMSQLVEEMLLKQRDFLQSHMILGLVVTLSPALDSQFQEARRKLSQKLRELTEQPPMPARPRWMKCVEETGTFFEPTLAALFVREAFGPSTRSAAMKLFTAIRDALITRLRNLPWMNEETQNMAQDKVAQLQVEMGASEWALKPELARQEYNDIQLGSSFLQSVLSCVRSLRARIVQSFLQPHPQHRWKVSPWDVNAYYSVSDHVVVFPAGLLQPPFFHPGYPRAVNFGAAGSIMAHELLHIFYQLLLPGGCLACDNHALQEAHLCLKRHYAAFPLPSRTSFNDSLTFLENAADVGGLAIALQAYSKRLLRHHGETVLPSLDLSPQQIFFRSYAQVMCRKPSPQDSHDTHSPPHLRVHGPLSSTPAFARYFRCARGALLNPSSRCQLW
# UniProt Q16644, sequence (Q16644 whole entry, looked up): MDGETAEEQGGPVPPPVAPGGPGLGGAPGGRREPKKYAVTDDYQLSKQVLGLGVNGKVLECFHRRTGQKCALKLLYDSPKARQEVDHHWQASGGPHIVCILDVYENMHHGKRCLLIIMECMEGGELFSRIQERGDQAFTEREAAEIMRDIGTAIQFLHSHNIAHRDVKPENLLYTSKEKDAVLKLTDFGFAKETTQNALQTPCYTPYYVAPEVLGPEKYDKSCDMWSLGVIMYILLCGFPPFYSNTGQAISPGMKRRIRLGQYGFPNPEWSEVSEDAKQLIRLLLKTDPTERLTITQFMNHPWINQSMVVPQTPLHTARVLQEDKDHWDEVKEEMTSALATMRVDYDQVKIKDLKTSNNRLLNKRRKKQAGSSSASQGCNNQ
# UniProt P17936, sequence (P17936 whole entry, looked up): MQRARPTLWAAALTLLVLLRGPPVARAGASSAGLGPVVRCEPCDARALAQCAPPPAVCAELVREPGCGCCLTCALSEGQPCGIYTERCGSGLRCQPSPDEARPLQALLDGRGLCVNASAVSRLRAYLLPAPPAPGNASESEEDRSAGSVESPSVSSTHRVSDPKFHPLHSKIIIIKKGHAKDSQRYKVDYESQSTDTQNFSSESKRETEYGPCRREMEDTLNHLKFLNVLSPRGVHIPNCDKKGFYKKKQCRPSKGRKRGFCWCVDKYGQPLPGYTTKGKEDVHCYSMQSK
# UniProt O00629, sequence (O00629 whole entry, looked up): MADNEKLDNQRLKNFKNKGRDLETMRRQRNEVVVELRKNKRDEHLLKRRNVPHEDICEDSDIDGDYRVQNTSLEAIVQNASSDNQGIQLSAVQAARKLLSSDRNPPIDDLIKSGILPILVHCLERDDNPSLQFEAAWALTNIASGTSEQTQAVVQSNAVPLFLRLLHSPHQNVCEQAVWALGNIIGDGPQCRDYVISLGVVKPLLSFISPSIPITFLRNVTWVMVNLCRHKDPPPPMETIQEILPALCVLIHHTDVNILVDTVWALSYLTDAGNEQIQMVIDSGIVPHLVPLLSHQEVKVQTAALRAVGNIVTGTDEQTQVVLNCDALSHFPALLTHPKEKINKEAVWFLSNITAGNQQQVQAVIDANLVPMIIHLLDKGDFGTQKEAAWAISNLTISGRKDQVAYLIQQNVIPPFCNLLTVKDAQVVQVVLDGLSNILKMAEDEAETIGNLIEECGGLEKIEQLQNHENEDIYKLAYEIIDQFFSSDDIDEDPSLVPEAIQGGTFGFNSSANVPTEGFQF
# UniProt Q9UHB6, sequence (Q9UHB6 whole entry, looked up): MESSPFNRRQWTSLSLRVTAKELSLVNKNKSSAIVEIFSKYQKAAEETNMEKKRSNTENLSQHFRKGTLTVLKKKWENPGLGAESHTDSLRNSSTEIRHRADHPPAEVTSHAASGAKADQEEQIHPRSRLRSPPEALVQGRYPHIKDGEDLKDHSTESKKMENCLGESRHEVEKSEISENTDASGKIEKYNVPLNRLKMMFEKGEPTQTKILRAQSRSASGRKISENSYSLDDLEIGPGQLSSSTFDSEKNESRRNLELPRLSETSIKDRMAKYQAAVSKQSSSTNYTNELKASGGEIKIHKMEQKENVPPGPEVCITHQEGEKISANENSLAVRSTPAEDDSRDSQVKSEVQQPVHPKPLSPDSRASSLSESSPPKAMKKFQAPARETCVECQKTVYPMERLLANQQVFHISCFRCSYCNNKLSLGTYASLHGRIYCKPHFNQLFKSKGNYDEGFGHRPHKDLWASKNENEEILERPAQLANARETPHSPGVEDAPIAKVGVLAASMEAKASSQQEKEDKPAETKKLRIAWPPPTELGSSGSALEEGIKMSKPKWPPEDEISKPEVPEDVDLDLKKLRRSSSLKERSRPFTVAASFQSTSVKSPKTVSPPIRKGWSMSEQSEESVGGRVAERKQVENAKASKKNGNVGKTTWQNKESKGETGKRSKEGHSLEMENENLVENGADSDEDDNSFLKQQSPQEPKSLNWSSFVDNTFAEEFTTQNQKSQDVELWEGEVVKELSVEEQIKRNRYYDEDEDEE
# UniProt P22692, sequence (P22692 whole entry, looked up): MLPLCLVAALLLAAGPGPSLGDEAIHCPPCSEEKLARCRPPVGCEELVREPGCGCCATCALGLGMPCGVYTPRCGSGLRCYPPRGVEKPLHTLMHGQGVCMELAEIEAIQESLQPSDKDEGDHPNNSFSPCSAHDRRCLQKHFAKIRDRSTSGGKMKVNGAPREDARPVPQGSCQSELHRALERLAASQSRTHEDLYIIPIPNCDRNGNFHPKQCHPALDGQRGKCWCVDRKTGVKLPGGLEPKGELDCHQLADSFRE
Target,log2 fold change [1],log2 fold change (crizotinib),log2 fold change [2],log2 fold change [3],log2 fold change (duvelisib),log2 fold change (gandotinib),log2 fold change (tozasertib),log2 fold change [4],log2 fold change (doramapimod),log2 fold change (ispinesib)
LENG8 (UniProt Q96PV6),0.022,-0.342,0.112,0.107,-0.005,-0.094,-0.016,0.055,0.039,0.241
LDLR (UniProt P01130),-0.005,-0.363 (active),-0.05,-0.045,-0.05,-0.038,-0.088,-0.094,-0.017,-0.052
IKZF1 (UniProt Q13422),-0.065,-0.048,0.008,-0.069,0.111,-0.038,-0.078,0.039,-0.016,-0.186
KEL (UniProt P23276),0.002,0.084,-0.048,-0.07,0.015,-0.341,-0.01,0.019,0.028,0.047
LYPLA2 (UniProt O95372),-0.028,0.005,0.299,-0.08,0.189,-0.094,0.056,0.066,0.016,0.172
IGFBP3 isoform 2 (UniProt P17936),-0.097,-0.176,-0.063,-0.149,0.068,-0.545,-0.092,0.027,-0.243,
LSR (UniProt Q86X29),0.08,0.043,0.009,-0.025,0.061,-0.012,-0.044,-0.031,0.04,0.027
IGFBP4 (UniProt P22692),-0.066,0.064,0.022,-0.114,0.02,-0.229,-0.021,-0.007,0,-0.233
MAPKAPK3 (UniProt Q16644),-0.033,-0.078,0.048,0.115,0.015,-0.043,0.014,-0.021,0.314,-0.111
LMNB1 (UniProt P20700),-0.01,0.038,0.108,-0.172,-0.018,-0.03,0.096,-0.022,-0.003,0.041
KIAA1324L (UniProt A8MWY0),0.081,-0.125,0.06,0.062,-0.027,0.076,-0.036,-0.057,0.051,-0.124
MARCKSL1 (UniProt P49006),0.032,0.09,-0.006,-0.094,0.025,-0.006,-0.033,-0.074,-0.047,0.071
MAPKAPK2 (UniProt P49137),-0.032,-0.082,0.035,-0.019,0.006,-0.066,-0.018,0.006,0.147,-0.003
MIA2 (UniProt Q96PC5),0.001,0.015,0.006,-0.059,-0.077,-0.034,0.09,0.044,-0.01,0.011
LEO1 (UniProt Q8WVC0),0.092,0.026,-0.202,-0.126,0.008,-0.031,0.114,-0.008,0.071,0.052
LARP4 isoform 4 (UniProt Q71RC2),-0.027,-0.098,-0.308 (active),0.177,-0.075,0,0.017,0.06,0.104,-0.237
IPO9 (UniProt Q96P70),-0.04,-0.031,0.051,-0.042,0.007,-0.146,0.143,0.041,0.008,0.062
KIF1B isoform 4 (UniProt O60333),0.002,-0.067,0.048,0.035,0.011,-0.043,0.03,0.052,0.029,-0.149
MEPCE (UniProt Q7L2J0),-0.006,0.111,0.03,-0.005,-0.005,-0.051,0.094,0.04,-0.22,-0.065
INTS7 (UniProt Q9NVH2),0.009,-0.133,-0.053,-0.054,0,0.211,0.008,0.014,-0.091,-0.036
KPNA4 (UniProt O00629),0.004,-0.003,0.024,-0.073,0.03,-0.032,-0.014,0.014,-0.046,0.037
MGST1 (UniProt P10620),-0.006,0.152,-0.01,-0.257 (active),-0.042,0.044,-0.111,-0.123,-0.053,-0.027
LIMA1 isoform 4 (UniProt Q9UHB6),-0.076,0.001,-0.04,-0.057,0.003,0.019,0.027,-0.036,-0.023,0.185
KCT2 (UniProt Q8NC54),0,-0.186,0.074,-0.04,0.064,0.038,0.033,0.054,0.091,-0.118
MAP2K2 (UniProt P36507),0.013,-0.055,0.069,-0.052,0.02,-0.069,-0.041,-0.01,-0.038,-0.058
ILF3 isoform 7 (UniProt Q12906),-0.159,-0.074,-0.181,0.286,-0.092,0.1,0.039,-0.001,0.118,0.034
LARP1 (UniProt Q6PKG0),-0.04,-0.097,-0.172,0.134,-0.121,0.026,-0.001,0.01,0.06,-0.166
KIF3A (UniProt Q9Y496),0.049,-0.239,-0.01,0.143,0.048,-0.024,0.009,-0.029,0.003,0.044
IWS1 (UniProt Q96ST2),0.077,0.146,0.132,0.119,0.028,0.108,0.058,0.062,-0.134,0.061
LTV1 (UniProt Q96GA3),0.006,-0.143,-0.189,0.294,-0.087,0.199,0.035,0.009,0.128,-0.271
